# This is part of a sample that, as a whole, favours compounds with a hit. Of some 79,000 tested, about 15% had one in any assay. A number with no mark means an inactive call. Calls of active or inactive are those of the source. Cut-off read from the data, not from the text of the source: active = growth inhibition above about 70%; inactive = the rest.
# Tests used:
# [1] = NCI Yeast Anticancer Drug Screen. Data for the rad52 strain (AID 147);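 note: 0% = growth of vehicle-treated control cultures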; conditions: S. cerevisiae rad52 mutant growth inhibition, active compounds read high
# In short: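 Screen used a yeast mutant impaired in DNA repair. After compound exposure, growth was measured. Values reflect inhibition compared with vehicle-treated cells.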
# [2] = NCI Yeast Anticancer Drug Screen. Data for the wt1 strain (AID 149);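 note: 0% = growth of vehicle-treated wt1 cultures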; conditions: S. cerevisiae wt1 strain (SPY 50644) growth inhibition, active compounds read high
# In short: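 Compounds are added to wt1 yeast cultures. Growth is then measured. Inhibition is expressed relative to vehicle-treated controls.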
# [3] = NCI Yeast Anticancer Drug Screen. Data for the rad50EPP+ strain (AID 151);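 note: 0% = growth of vehicle-treated control cultures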; conditions: S. cerevisiae rad50 mutant strain, active compounds read high
# In short: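 Exposing the rad50EPP+ strain to each compound, growth was compared with vehicle-only cultures to give inhibition.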
# [4] = NCI Yeast Anticancer Drug Screen. Data for the mgt1 strain (AID 153); conditions: S. cerevisiae mgt1 mutant growth inhibition, active compounds read high
# In short: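 Genetically defined yeast (mgt1) treated with compound; inhibition of growth expressed against vehicle-treated controls.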
# [5] = NCI Yeast Anticancer Drug Screen. Data for the rad50 strain (AID 155);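 note: 0% = growth of vehicle-only cultures of the same strain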; conditions: S. cerevisiae rad50 strain growth inhibition, active compounds read high
# In short: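 Inhibition values express reduced yeast growth in compound-treated cultures relative to vehicle-treated controls.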
# [6] = NCI Yeast Anticancer Drug Screen. Data for the mec2-1 strain (AID 157); conditions: S. cerevisiae mec2-1 strain, active compounds read high
# In short: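 Readout is yeast growth inhibition, normalised to vehicle-treated controls, in the mec2-1 strain exposed to compound.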
# [7] = NCI Yeast Anticancer Drug Screen. Data for the rad14 strain (AID 159);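 note: 0% = growth of vehicle-treated control cultures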; conditions: S. cerevisiae rad14 strain growth inhibition, active compounds read high
# In short: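 A mutant yeast strain defective in DNA damage repair is treated with compound; inhibition of its growth is scored against untreated, vehicle-exposed cultures.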
# [8] = NCI Yeast Anticancer Drug Screen. Data for the sgs1 mgt1 strain (AID 161);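 note: 0% = growth of cultures given vehicle only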; conditions: S. cerevisiae sgs1 mgt1 strain, active compounds read high
# In short: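 Yeast cells carrying a defined DNA-repair defect were exposed to test compounds. Growth inhibition was measured relative to vehicle-treated controls.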
# [9] = NCI Yeast Anticancer Drug Screen. Data for the CLN2oe strain (AID 163);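 note: 0% = growth of vehicle-only control cultures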; conditions: S. cerevisiae CLN2oe strain, active compounds read high
# In short: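 Values reflect how much compound exposure reduced yeast growth, referenced to vehicle-exposed cells. Assay organism is a strain with a defined genetic change affecting cell-cycle control.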
# [10] = NCI Yeast Anticancer Drug Screen. Data for the cln2 rad14 strain (AID 165);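 note: 0% = growth equal to vehicle treated cultures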; conditions: S. cerevisiae cln2 rad14 strain, active compounds read high
# In short: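 Relative to vehicle controls, growth inhibition of compound-treated cln2 rad14 yeast was recorded.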
# [11] = NCI Yeast Anticancer Drug Screen. Data for the bub3 strain (AID 167); conditions: S. cerevisiae bub3 mutant strain, active compounds read high
# In short: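 Steps: expose the mutant yeast strain to compound; grow alongside vehicle-treated cultures; measure growth; express inhibition against the vehicle cultures.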
# [12] = NCI Yeast Anticancer Drug Screen. Data for the wt2 strain (AID 169);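 note: 0% = growth of vehicle-treated yeast cultures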; conditions: S. cerevisiae wt2 strain growth inhibition, active compounds read high
# In short: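 Values express reduction in yeast growth under compound treatment, referenced to vehicle-treated cells.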
# [13] = NCI Yeast Anticancer Drug Screen. Data for the mlh1 strain (AID 171);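 note: 0% = growth of vehicle-treated control cultures of the same strain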; conditions: S. cerevisiae mlh1 strain growth inhibition, active compounds read high
# In short: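 Steps: expose the defined-mutant yeast strain to compound; expose a parallel culture to vehicle; measure growth; express compound effect as inhibition relative to the vehicle culture.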
# [14] = NCI Yeast Anticancer Drug Screen. Data for the sgs1 strain (AID 173);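 note: 0% = growth of vehicle-only control cultures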; conditions: S. cerevisiae sgs1 mutant, active compounds read high
# In short: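 Treat defined-mutant yeast with compound; measure growth; calculate inhibition relative to vehicle-treated cells.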
# [15] = NCI Yeast Anticancer Drug Screen. Data for the mlh1 rad18 strain (AID 175); conditions: S. cerevisiae mlh1 rad18 strain growth inhibition, active compounds read high
# In short: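 Test agents were incubated with a yeast strain of defined genotype (DNA damage repair defect). Inhibition of growth was derived by comparison with vehicle-exposed cultures.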
# [16] = NCI Yeast Anticancer Drug Screen. Data for the rad18 strain (AID 177); conditions: S. cerevisiae rad18 mutant growth inhibition, active compounds read high
# In short: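 A genetically defined yeast mutant impaired in DNA damage repair was treated with test compounds, then its growth was measured against cultures receiving vehicle alone.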
# [17] = at 5.0 µM (retest, dose inferred, filed as 0.5)
# [18] = at 50.0 µM (retest, dose inferred, filed as 5.0)
smiles,measurement,setting,value
COc1cc(C2SCC(=O)N2c2ccc(-c3ccc(-n4c(-c5ccccc5)nc5ccccc5c4=O)cc3)cc2)ccc1O (stereo not drawn),growth inhibition,[1]; at 1.2 µM,-2%
same,growth inhibition,[1]; at 3.7 µM,0%
same,growth inhibition,[1]; at 11.0 µM,2%
same,growth inhibition,[1]; at 33.0 µM,6%
same,growth inhibition,[1]; at 100.0 µM,16%
same,growth inhibition,[2]; at 1.2 µM,-2%
same,growth inhibition,[2]; at 3.7 µM,-2%
same,growth inhibition,[2]; at 11.0 µM,-1%
same,growth inhibition,[2]; at 33.0 µM,-4%
same,growth inhibition,[2]; at 100.0 µM,-8%
same,growth inhibition,[3]; at 1.2 µM,3%
same,growth inhibition,[3]; at 3.7 µM,13%
same,growth inhibition,[3]; at 11.0 µM,19%
same,growth inhibition,[3]; at 33.0 µM,27%
same,growth inhibition,[3]; at 100.0 µM,27%
same,growth inhibition,[4]; at 1.2 µM,1%
same,growth inhibition,[4]; at 3.7 µM,1%
same,growth inhibition,[4]; at 11.0 µM,0%
same,growth inhibition,[4]; at 33.0 µM,2%
same,growth inhibition,[4]; at 100.0 µM,28%
same,growth inhibition,[5]; at 1.2 µM,-4%
same,growth inhibition,[5]; at 3.7 µM,-1%
same,growth inhibition,[5]; [17],-11%
same,growth inhibition,[5]; at 11.0 µM,0%
same,growth inhibition,[5]; at 33.0 µM,8%
same,growth inhibition,[5]; [18],35%
same,growth inhibition,[5]; at 50.0 µM,58.4%
same,growth inhibition,[5]; at 100.0 µM,21%
same,growth inhibition,[6]; at 1.2 µM,0%
same,growth inhibition,[6]; at 3.7 µM,-1%
same,growth inhibition,[6]; [17],-11%
same,growth inhibition,[6]; at 11.0 µM,0%
same,growth inhibition,[6]; at 33.0 µM,2%
same,growth inhibition,[6]; [18],21%
same,growth inhibition,[6]; at 50.0 µM,34%
same,growth inhibition,[6]; at 100.0 µM,9%
same,growth inhibition,[7]; at 1.2 µM,-1%
same,growth inhibition,[7]; at 3.7 µM,-1%
same,growth inhibition,[7]; at 11.0 µM,2%
same,growth inhibition,[7]; at 33.0 µM,11%
same,growth inhibition,[7]; at 100.0 µM,25%
same,growth inhibition,[8]; [17],-7%
same,growth inhibition,[8]; [18],31%
same,growth inhibition,[8]; at 50.0 µM,65%
same,growth inhibition,[9]; at 1.2 µM,-2%
same,growth inhibition,[9]; at 3.7 µM,-2%
same,growth inhibition,[9]; at 11.0 µM,-7%
same,growth inhibition,[9]; at 33.0 µM,-14%
same,growth inhibition,[9]; at 100.0 µM,-14%
same,growth inhibition,[10]; [17],-9%
same,growth inhibition,[10]; [18],10%
same,growth inhibition,[10]; at 50.0 µM,25.7%
same,growth inhibition,[11]; at 1.2 µM,1%
same,growth inhibition,[11]; at 3.7 µM,9%
same,growth inhibition,[11]; [17],-14%
same,growth inhibition,[11]; at 11.0 µM,19%
same,growth inhibition,[11]; at 33.0 µM,23%
same,growth inhibition,[11]; [18],69%
same,growth inhibition,[11]; at 50.0 µM,82.3% (active)
same,growth inhibition,[11]; at 100.0 µM,41%
same,growth inhibition,[12]; at 1.2 µM,-2%
same,growth inhibition,[12]; at 3.7 µM,-2%
same,growth inhibition,[12]; at 11.0 µM,-2%
same,growth inhibition,[12]; at 33.0 µM,-2%
same,growth inhibition,[12]; at 100.0 µM,4%
same,growth inhibition,[13]; at 1.2 µM,-2%
same,growth inhibition,[13]; at 3.7 µM,1%
same,growth inhibition,[13]; at 11.0 µM,1%
same,growth inhibition,[13]; at 33.0 µM,3%
same,growth inhibition,[13]; at 100.0 µM,20%
same,growth inhibition,[14]; at 1.2 µM,-3%
same,growth inhibition,[14]; at 3.7 µM,0%
same,growth inhibition,[14]; at 11.0 µM,0%
same,growth inhibition,[14]; at 33.0 µM,2%
same,growth inhibition,[14]; at 100.0 µM,10%
same,growth inhibition,[15]; [17],-14%
same,growth inhibition,[15]; [18],76% (active)
same,growth inhibition,[15]; at 50.0 µM,73.7% (active)
same,growth inhibition,[16]; at 1.2 µM,-3%
same,growth inhibition,[16]; at 3.7 µM,-1%
same,growth inhibition,[16]; at 11.0 µM,0%
same,growth inhibition,[16]; at 33.0 µM,3%
same,growth inhibition,[16]; at 100.0 µM,7%

# From PubChem BioAssay (NCI)
